# Source: PubChem
# Only some compounds are listed: those with a hit (about 1.5% of all), similar ones and a draw of the others.
# CendR NRP1 mod: modulators of CendR peptide binding to human neuropilin-1. O14786. FAM-RPARPAR peptide binding to NRP-1, fluorescence polarization. inhibition, % at 25 µM. hit rate 0.85% among 360,000. AID 602438;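 active means inhibition or corrected inhibition above about 18%, plus a signal ratio from 0.5 to 1.5, limit read from the data, passing the limit was not always enough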
# Target sequence (O14786 whole entry, looked up): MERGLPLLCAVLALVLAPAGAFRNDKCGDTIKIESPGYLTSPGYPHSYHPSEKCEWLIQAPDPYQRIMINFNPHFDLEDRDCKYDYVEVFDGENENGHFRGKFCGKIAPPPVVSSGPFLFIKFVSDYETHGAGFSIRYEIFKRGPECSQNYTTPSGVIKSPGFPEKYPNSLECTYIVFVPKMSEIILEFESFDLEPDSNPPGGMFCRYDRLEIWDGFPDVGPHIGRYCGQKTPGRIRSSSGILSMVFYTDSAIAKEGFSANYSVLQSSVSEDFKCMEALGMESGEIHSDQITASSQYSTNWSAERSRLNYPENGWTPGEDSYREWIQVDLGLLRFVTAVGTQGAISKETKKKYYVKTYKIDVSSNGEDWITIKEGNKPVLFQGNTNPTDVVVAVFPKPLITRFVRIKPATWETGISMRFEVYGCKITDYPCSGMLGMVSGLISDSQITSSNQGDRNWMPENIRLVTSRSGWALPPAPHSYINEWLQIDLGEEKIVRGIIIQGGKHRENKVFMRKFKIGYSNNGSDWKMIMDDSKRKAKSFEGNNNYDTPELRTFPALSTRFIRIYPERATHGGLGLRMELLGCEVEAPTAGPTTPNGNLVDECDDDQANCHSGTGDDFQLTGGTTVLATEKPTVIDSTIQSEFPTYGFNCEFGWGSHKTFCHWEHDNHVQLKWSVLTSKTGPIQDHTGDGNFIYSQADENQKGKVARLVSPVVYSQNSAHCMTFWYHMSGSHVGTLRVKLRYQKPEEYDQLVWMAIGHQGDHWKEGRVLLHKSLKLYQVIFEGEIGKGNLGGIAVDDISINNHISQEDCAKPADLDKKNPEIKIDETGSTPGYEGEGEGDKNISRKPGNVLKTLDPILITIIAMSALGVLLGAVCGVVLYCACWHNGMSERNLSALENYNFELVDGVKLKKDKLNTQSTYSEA
# FID counter: counter-screen for HCV NS3 helicase inhibitors: DNA intercalator displacement; DNA fluorescent intercalator displacement, fluorescence; inhibition, % at 7.9 µM; hit rate 0.17% among 290,000; in the data active means inhibition above about 37%;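 further: 0% = vehicle and 100% = reference compound; higher means more ethidium bromide displaced from hairpin DNA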
# miR122 inh: blocks miR-122 activity in Huh7 sensor cells; hit rate 0.3% among 340,000; activation (reporter increase), % at 12.5 µM; AID 602342; Huh7 miR-122 Renilla luciferase sensor, 48 h; neutral wells = 0, positive control = 100;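 active means mean replicate activation score at least 90 and every replicate individually at or above 90; inconclusive means only one of the two criteria met; inactive means neither criterion met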;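 further: higher luciferase means less miR-122 activity so hits act as miR-122 inhibitors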
# RAD54 branch: inhibitors of human RAD54 branch migration; RAD54 Holliday junction branch migration, FAM/BHQ fluorescence; hit rate 0.14% among 360,000; inhibition, % at 10.4 µM;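 active means mean normalized replicate activity at least 40 and at least half of replicates scoring 40 or more; inconclusive means only one of the two criteria met; inactive means mean below 40 and under half of replicates reaching 40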;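 further: 0% = median of neutral control wells and 100% = median of positive control wells; inhibitors cause a drop in the FAM fluorescence signal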
# RAD52 inh: inhibitors of human RAD52 DNA annealing; P43351; recombinant RAD52 DNA annealing, FRET fluorescence; inhibition, % at 18.7 µM; hit rate 0.46% among 360,000;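 active means every replicate showing at least 50% inhibition; inconclusive means mean inhibition at least 50% but not in every replicate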
# N-glyco inh: N-linked glycosylation inhibition; reporter increase, % at 12.5 µM; hit rate 0.23% among 360,000; D54 ERlucT glycosylation luciferase reporter, 24 h; percent of 100 nM tunicamycin response;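 active means mean luciferase reporter signal, scaled so untreated is 0 and the glycosylation-blocking control 100, at or above a set limit in every replicate; inconclusive means mean reaches the limit but not every replicate does; inactive means mean below the limit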;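 further: luciferase carries N-glycosylation sites so blocking glycosylation raises the light; 0% = median of neutral control wells and 100% = median of 100 nM tunicamycin wells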
# * = called active by the depositor; ? = inconclusive; . = no result shown; ! = a repeat was not active; [ ] = dose if it differs, or a comment.
SMILES,CendR NRP1 mod,FID counter,miR122 inh,RAD54 branch,RAD52 inh,N-glyco inh
C[C@H]1CCCCO[C@H](CN(C)S(=O)(=O)c2cccs2)[C@@H](C)CN([C@@H](C)CO)C(=O)c2cc(NS(=O)(=O)c3cn(C)cn3)ccc2O1,.,.,7[16.7 µM],-2,59*,.
C[C@@H]1CN([C@H](C)CO)S(=O)(=O)c2ccc(C#CCN(C)C)cc2O[C@H]1CN(C)C(=O)Nc1ccccc1F,.,.,3[16.7 µM],-3,-16,.
O=C(CSc1nc(O)c(Cc2ccccc2)c(=O)n1-c1ccccc1)N1CCOCC1,26*,-6,.,9,-20,1
CCOC(=O)[C@@H]1[C@H]2COc3cc(OC)ccc3[C@H]2N2C(=O)N(c3cccc(F)c3)C(=O)[C@@]12C,25*,.,0,7,-13,1
CO[C@@H]1CN(C)C(=O)c2cc(NS(=O)(=O)c3cccc(C)c3)ccc2OC[C@H](C)NC[C@@H]1C,.,.,57[16.7 µM],4,-19,.
CCCCCCCCCCOC(=O)Cn1c(COc2ccc(OC)cc2)[n+](C)c2ccccc21,-7,23,-24,58*!,.,19
N#Cc1ccccc1OCC(=O)OCC(=O)N1CCCC1,19*,.,-4,-9,-11,0
Cc1cccc(CCN2CCN=C2Nc2ccccc2)c1,27*,.,-4,-5,-15,1
C[C@H](CO)N1C[C@H](C)[C@H](CN(C)C)Oc2cc(C#CC(C)(C)O)ccc2S1(=O)=O,.,.,-3[16.7 µM],-1,3,.
O=C(CN1C(=O)/C(=C/c2ccccc2)Sc2ccccc21)NCCCN1CCOCC1,16,18,-3,-3,-13,1
COc1ccc(-c2cnc3c(c2)C(=O)N([C@@H](C)CO)C[C@H](C)[C@@H](CN(C)S(=O)(=O)c2ccc(OC)cc2)O3)cc1,.,.,5[16.7 µM],.,.,.
O=C(NC[C@@H]1CC[C@@H]2[C@@H](CN2Cc2cccc(Cl)c2)O1)C1CCC1,.,.,.,.,-3,.
NCCC(=O)NCCc1cnc[nH]1,-1,.,1,-12,27,3
Cc1c(NC(=S)N/N=C/C=C/c2ccc([N+](=O)[O-])cc2)c(=O)n(-c2ccccc2)n1C,36*,-21,.,.,-3,-2
O=C(c1cccnc1)N1CC2(C1)[C@H](c1ccccc1)[C@@H](CO)N2Cc1ccccc1,.,.,.,.,-2,.
Clc1ccc2[nH]cc(-c3nnnn3-c3ccc4ccccc4c3)c2c1,0,5,212*,.,.,-6
C/C=C/c1ccc2c(c1)O[C@H](CN(C)Cc1cncnc1)[C@H](C)CN([C@@H](C)CO)S2(=O)=O,.,.,.,2,-11,.
CC[n+]1c(/C=C/N(C)c2ccccc2)oc2ccc(F)cc21,-162,6,335*,-1,.,20
C[C@@H]1CN([C@@H](C)CO)C(=O)c2cccc(NS(=O)(=O)c3ccc(F)cc3)c2O[C@H]1CN(C)S(=O)(=O)c1ccc(Cl)cc1,.,.,-4[16.7 µM],-1,17,.
COc1cccc(OCC(=O)NNC(=S)Nc2ccc(Cl)cc2Cl)c1,24*,-26,.,.,-18,1
CN(C)CC(=O)N1CCCCN2[C@H](CO)[C@H](c3ccc(/C=C/c4ccccc4)cc3)[C@@H]2C1,.,.,-26[16.7 µM],16,55*,.
CCOC(=O)/C(C#N)=C/c1cc2ccccc2nc1N1CCOCC1,-21,1,.,.,.,2
Cc1ccc(NC(=O)CNC(=O)c2cccs2)cc1S(=O)(=O)Nc1ccc(Cl)cc1,-5,-2,98*,-5,-73,-1
Cc1noc(C)c1NC(=O)Nc1ccc2c(c1)CC(=O)N([C@H](C)CO)C[C@@H](C)[C@@H](CN(C)Cc1ccc(Cl)c(Cl)c1)O2,.,.,4[16.7 µM],-19,11,.
C[C@H]1CN([C@@H](C)CO)C(=O)c2cc(NC(=O)NC3CCCCC3)ccc2O[C@H]1CN(C)S(=O)(=O)c1ccccc1,.,.,-6[16.7 µM],0,14,.
SMILES,CendR NRP1 mod,FID counter,miR122 inh,RAD54 branch,RAD52 inh,N-glyco inh
Cc1noc(C)c1NC(=O)Nc1ccc2c(c1)C(=O)N([C@@H](C)CO)C[C@@H](C)[C@H](CN(C)C(=O)NC(C)C)OCCCC[C@H](C)O2,.,.,-1[16.7 µM],1,-2,.
C=CC[C@@]1(C(=O)N2CCOCC2)N=C(c2ccc(OCCCO)cc2)O[C@@H]1c1ccccc1,.,.,.,3,-2,.
CCOC(=O)[C@]12CCCC=C1N(Cc1ccco1)C(=O)[C@H](CC(=O)N1CCSCC1)C2,20*,.,.,.,-10,.
Cc1[nH]nc2c1C(c1ccc(-c3ccc(Cl)cc3)o1)C(C#N)=C(N)O2 (configuration not stated),-1,-12,.,.,.,29*
C[C@H](CO)N1C[C@H](C)[C@@H](CN(C)Cc2ccc3c(c2)OCO3)Oc2c(NS(=O)(=O)c3ccc(Cl)cc3)cccc2C1=O,.,.,.,.,12,.
O=C(COC(=O)c1ccccc1SCC(=O)N1CCCC1)Nc1ccccc1C(F)(F)F,32*,-39,-4,-14,-5,1
COc1ccc(NC(=S)NC23CN4CN(CN(C4)C2)C3)cc1,-12,-2,1,1,.,4
CC(=O)Nc1nonc1-n1nnc(C(=O)NCc2ccccc2)c1C,-2,-2,266*,4,.,3
COc1ccc(S(=O)(=O)Nc2ccc3c(c2)C(=O)N([C@@H](C)CO)C[C@H](C)[C@H](CN(C)C(=O)Nc2ccccc2)OCCCC[C@@H](C)O3)cc1,.,.,120*[16.7 µM],-9,.,.
CCOC(=O)[C@@H]1[C@H]2COc3ccccc3[C@@H]2N2C(=O)N(c3cccc(Cl)c3)C(=O)[C@]12C,28*,-39,1,8,-4,-2
C=CCOc1c(CNc2ncn[nH]2)cccc1OCC,28*,-1,4,6,.,0
COc1ccc(NC(=O)c2cccc(F)c2)cc1Cl,-7,0,2,9,.,-1
O=S(=O)(NC1CC2CCC1C2)c1ccc2c(c1)OCCO2 (configuration not stated),4,-9,126*,6,.,0
Cc1ccc(S(=O)(=O)N(C)C[C@H]2Oc3c(NS(=O)(=O)c4cn(C)cn4)cccc3C(=O)N([C@@H](C)CO)C[C@@H]2C)cc1,.,.,-2[16.7 µM],.,.,.
CC(=O)N1[C@@H]2Cn3c(ccc(-c4ccccc4)c3=O)[C@H]1[C@@H](C(=O)N1CCCCC1)[C@@H]2CO,.,.,0[16.7 µM],6,59*,.
CC(C)=CC(O)C/C(C)=C/COc1ccc2ccc(=O)oc2c1 (configuration not stated),26*,.,-3,7,-5,-19
COc1ccc(CNC(=O)CSc2nc3ccc(C)cc3[nH]2)cc1,4,-5,0,-4,-8,1
OC(CSc1nc(-c2ccccc2)c(-c2ccccc2)o1)CC(O)c1ccccc1 (configuration not stated),.,.,.,2,4,.
COc1cccc(C2NC(=S)NC(C)=C2C(=O)c2ccccc2)c1OC (configuration not stated),3,-7,147*,.,-48,7
Cc1ccc(-n2nc(C)c(NC(=O)CCl)c2C)cc1,-1,8,-3,-4,.,55*
CCC1Nc2ncnc(N3CCCCC3)c2N(Cc2ccc(C)cc2)C1=O (configuration not stated),29*!,.,-3,-13,-64,0
